Reference: the supplement of paper PMC6555819

Tested on: LXRb:RXRa (NR concentration 270 nM, RXRa partner concentration 90 nM)
Assay: PBM binding z-score (relative to random genomic background probes); higher = stronger binding; sequences stand for … in GC…GCGATTGACAGCGTAGAATGAAGG
Procedure: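 Protein-binding microarray (Agilent 4x180K custom design, double-stranded 60-nt probes: 5' GC cap, 34-nt variable region, 24-nt constant primer region; full probe sequence given). Purified or IVT nuclear receptor:RXRα heterodimers (3:1 NR:RXRα, mostly 270:90 nM) or homodimers were incubated for 1 h in PBS with 2% milk and no ligand, then detected with Alexa488 antibodies. Fluorescence from o1-orientation probes (~5 replicates averaged) was converted to z-scores against 500 random hg19 background probes. Variable regions are seed direct-repeat (DR0–DR5) sites, all their single-nucleotide variants and half-site ablations.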

Sequence | PBM binding z-score
AGAATGGGGTTATACGTAGATCAGGGAAGAAAGT | 4.38
ATATGTAGGTTAGCTGAGGTCATTCAGACTAGGC | 4.72
ACTTAAGGGTCAACGAGGTTATAGCACGCGTATA | 5.33
TCTCGGAGGACACAAAGGTCAGAGCTTTCCAGAG | 3.15
CCTACTGGGCCAAAAAGTTCATTGATGCCGATAA | 1.09
AATACAGGGTAACTAGGCCAGAGTAGGTACGAAT | 0.0448
CCTTACGGGTCACTCCAGGTTATATCATCGGAGT | 5.38
CAAACTAGGTCACAAAAGGTCAAAGTCGAATGAC | 7.76
AGAACGAGGTCACGCTGAGTTGATAGCAGAGTAG | 5.24
GGAACGAGGTCATTCGAGTTGATAGCATGGCGAT | 4.8
TAGCCTAGGTCATGGGCCAGTGTACCACGCGAAC | 2.46
ATCGAAAGGTCGACGAGGTGAGTAAACACCGTTT | 2.87
TTGCCAAGGTGAAAGGTCGTTGATGCACGCCTTG | 2.63
CCTTACGGGTCACGAGGTCATAGCACGACGAGCG | 5.05
TAGCCTAGTTCATGCGGGCCAGTATAGTGTCGGC | -0.398
ATCGAAAGGTCGTGAGGTAAGTATACAGAAAGGC | 3.5
CCTTAAGGGTCACGAGGTTATAGCACGACGAGCG | 5.38
ATCGAAAGGTCTAAGGTGAGTATACCCACCCGAA | 0.196
ATCGAAAGGTCGACGCGGTGAGTATACACCGTTT | 2.25
TAGCCTAGGTCATGCGGGCCAATATAGTGTCGGC | 1.9

Sequence | PBM binding z-score
CCTACTGGGCCAAAGAGGTCATTGATGCCGATAA | 3.65
CGAACGAGGTCAAAGGACAGTGAAAGGCGACGTA | 4.81
TAGCCTAGGTCATACAGGGGCCAGTATAGAAAGC | 2.48
TCTTGTAGATCGATAGAGGTTAAGAAAGTGCGCT | 1.52
CGAACTAGGTCAAAGGACATTGAAAGGCGACGTA | 2.06
GATATAGGGTCAGCTAGAGGCCAGAGTATGGAAA | 2.77
CCTCGGAGGTCAACAGGAGGTCAGAGCTGCCAGA | 5.75
CGAACTAGGTCATTGACAGGACAATGAATAGTAA | 2.47
GGAACGAGGTCAAAGTTGATAGCATCTGTCGACG | 5.45
CAGCATAGGTCAGGGCCAGTATAGGAGGAACGTT | 1.98
GGAACGAGGGCATTCGAGTTCATAGCATGGCGAT | 3.44
TGTCAATGTTCAAAGGTAACGTAAGTATCCACAC | 0.772
AGAATGGGGTTACCAAAGATCAGGGAAACGCTTG | 5.03
CAAACTAGGTCAAGAGGTCAAAGTTCGCTTCCCG | 6.05
AGCGAAAGGTCGAGGTGAGTATAGAGAAAGGGAA | 2.7
CCTACTGGGCCAAAAAGGTCATTGATGCCGATAA | 3.74
AGTCAAAGTTCATCTAGGTCACGTAAGATATGCT | 4.9
CCAGACAGGTGAGAAGGTAACTCAGCCTCGATTA | 0.609
ATATGTAGGTTAGCTGGGGTCCTTCAGACTAGGC | 0.853
TAGCCTAGGTCGTTCAGGGGCCAGTATAGAAAGC | 0.582
